In ChEMBL document CHEMBL2218924, “A broad activity screen in support of a chemogenomic map for kinase signalling research and drug discovery” (Biochem J, 2013):

How the values were obtained:
[1] = target: T1, Serine/threonine-protein kinase TBK1 (Homo sapiens) (UniProt Q9UHD2); conditions: at 10 µM
T1 sequence (whole entry): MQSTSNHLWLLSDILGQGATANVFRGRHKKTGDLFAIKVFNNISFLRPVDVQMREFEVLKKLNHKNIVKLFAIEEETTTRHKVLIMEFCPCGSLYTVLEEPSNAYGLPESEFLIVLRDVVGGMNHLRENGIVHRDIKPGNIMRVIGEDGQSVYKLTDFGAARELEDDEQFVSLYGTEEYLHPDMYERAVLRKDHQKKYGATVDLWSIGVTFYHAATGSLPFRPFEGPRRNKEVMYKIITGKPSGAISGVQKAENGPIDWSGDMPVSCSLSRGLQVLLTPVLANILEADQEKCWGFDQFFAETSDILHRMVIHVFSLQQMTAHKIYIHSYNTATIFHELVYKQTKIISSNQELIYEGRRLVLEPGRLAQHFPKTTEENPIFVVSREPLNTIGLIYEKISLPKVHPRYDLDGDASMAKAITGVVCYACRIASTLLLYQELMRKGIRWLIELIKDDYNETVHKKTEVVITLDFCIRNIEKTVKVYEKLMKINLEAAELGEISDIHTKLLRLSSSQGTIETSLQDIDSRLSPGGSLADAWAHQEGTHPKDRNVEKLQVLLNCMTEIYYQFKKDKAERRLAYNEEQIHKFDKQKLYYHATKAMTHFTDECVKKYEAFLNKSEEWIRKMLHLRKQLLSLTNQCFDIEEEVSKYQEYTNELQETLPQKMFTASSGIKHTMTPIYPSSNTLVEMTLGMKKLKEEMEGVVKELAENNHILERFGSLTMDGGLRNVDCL

[2] = target: T2, TGF-beta receptor type-1 (Homo sapiens) (UniProt P36897); conditions: at 1 µM
T2 sequence (whole entry): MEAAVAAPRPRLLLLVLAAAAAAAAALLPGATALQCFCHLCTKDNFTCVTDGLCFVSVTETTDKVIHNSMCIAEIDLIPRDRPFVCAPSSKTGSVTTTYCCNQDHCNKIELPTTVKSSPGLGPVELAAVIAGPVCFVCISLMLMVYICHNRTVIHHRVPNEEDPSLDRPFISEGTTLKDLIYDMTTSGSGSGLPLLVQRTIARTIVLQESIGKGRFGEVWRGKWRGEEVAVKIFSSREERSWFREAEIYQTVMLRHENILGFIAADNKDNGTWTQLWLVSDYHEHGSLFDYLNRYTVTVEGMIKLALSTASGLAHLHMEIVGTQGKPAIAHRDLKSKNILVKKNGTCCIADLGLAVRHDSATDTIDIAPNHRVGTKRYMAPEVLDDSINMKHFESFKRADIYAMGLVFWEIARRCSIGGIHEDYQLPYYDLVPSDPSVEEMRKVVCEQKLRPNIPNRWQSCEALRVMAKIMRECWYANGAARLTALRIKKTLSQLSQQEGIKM

[3] = target: T2, TGF-beta receptor type-1 (Homo sapiens); conditions: at 10 µM
[4] = target: Insulin-like growth factor 1 receptor (Homo sapiens) (UniProt P08069); conditions: at 1 µM
Insulin-like growth factor 1 receptor (Homo sapiens), sequence (P08069 31-736 limits assumed): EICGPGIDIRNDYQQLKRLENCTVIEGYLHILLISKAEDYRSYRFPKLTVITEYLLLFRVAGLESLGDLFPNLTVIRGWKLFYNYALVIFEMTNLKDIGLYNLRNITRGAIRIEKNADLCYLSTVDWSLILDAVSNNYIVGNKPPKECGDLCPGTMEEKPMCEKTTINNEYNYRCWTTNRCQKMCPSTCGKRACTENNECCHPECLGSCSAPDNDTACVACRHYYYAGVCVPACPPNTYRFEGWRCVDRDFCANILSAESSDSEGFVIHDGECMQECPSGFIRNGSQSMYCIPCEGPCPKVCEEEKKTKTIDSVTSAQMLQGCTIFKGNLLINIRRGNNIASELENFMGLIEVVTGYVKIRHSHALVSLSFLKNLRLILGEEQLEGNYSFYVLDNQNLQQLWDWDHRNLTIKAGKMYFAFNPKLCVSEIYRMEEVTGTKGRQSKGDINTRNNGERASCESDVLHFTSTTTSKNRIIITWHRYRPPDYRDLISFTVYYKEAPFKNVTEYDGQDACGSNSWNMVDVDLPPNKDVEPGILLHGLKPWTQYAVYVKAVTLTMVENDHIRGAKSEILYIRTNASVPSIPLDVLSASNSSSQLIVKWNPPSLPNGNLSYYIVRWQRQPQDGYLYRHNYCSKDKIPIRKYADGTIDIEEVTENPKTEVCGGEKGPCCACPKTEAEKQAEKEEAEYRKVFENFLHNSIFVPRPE
Insulin-like growth factor 1 receptor (Homo sapiens), sequence (P08069 741-1367 limits assumed): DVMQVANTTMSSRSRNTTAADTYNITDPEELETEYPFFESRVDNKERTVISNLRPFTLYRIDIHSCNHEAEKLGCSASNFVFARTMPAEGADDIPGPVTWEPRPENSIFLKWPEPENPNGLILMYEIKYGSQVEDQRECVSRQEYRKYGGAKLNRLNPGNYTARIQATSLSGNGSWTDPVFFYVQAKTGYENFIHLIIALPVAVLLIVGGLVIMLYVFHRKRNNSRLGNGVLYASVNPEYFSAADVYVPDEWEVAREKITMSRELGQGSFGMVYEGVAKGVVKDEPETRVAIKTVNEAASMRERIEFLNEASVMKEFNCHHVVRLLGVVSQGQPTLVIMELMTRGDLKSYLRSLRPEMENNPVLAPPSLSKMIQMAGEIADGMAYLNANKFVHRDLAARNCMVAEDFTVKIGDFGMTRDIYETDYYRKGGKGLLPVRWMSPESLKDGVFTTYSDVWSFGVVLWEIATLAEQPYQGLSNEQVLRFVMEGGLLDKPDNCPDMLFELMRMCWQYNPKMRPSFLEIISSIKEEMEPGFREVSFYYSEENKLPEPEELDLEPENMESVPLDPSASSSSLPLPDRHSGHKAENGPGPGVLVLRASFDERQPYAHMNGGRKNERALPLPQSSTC

[5] = target: Insulin-like growth factor 1 receptor (Homo sapiens) (UniProt P08069); conditions: at 10 µM
[6] = target: T3, Inhibitor of nuclear factor kappa-B kinase subunit alpha (Homo sapiens) (UniProt O15111); conditions: at 1 µM
T3 sequence (whole entry): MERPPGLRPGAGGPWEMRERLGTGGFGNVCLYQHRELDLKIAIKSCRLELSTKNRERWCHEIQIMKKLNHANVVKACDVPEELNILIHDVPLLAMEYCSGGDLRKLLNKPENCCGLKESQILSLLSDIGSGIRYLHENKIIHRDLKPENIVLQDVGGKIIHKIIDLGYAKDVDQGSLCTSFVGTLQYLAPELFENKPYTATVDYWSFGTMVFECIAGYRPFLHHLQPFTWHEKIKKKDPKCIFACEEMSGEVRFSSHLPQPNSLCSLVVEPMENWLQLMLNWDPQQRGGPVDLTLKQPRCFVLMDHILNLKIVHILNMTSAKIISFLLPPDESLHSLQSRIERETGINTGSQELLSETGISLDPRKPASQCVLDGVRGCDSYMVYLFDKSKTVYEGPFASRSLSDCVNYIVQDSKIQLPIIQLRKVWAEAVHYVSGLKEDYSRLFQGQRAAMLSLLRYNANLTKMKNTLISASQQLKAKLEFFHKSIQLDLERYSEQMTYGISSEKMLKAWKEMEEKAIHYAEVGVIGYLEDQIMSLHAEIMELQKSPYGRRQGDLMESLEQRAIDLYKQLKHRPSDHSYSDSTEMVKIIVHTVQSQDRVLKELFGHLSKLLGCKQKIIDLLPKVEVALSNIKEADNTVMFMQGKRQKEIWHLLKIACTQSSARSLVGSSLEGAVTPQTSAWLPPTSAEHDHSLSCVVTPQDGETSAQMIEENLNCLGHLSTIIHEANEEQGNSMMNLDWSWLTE

[7] = target: T3, Inhibitor of nuclear factor kappa-B kinase subunit alpha (Homo sapiens); conditions: at 10 µM
[8] = target: T4, Inhibitor of nuclear factor kappa-B kinase subunit beta (Homo sapiens) (UniProt O14920); conditions: at 1 µM
T4 sequence (whole entry): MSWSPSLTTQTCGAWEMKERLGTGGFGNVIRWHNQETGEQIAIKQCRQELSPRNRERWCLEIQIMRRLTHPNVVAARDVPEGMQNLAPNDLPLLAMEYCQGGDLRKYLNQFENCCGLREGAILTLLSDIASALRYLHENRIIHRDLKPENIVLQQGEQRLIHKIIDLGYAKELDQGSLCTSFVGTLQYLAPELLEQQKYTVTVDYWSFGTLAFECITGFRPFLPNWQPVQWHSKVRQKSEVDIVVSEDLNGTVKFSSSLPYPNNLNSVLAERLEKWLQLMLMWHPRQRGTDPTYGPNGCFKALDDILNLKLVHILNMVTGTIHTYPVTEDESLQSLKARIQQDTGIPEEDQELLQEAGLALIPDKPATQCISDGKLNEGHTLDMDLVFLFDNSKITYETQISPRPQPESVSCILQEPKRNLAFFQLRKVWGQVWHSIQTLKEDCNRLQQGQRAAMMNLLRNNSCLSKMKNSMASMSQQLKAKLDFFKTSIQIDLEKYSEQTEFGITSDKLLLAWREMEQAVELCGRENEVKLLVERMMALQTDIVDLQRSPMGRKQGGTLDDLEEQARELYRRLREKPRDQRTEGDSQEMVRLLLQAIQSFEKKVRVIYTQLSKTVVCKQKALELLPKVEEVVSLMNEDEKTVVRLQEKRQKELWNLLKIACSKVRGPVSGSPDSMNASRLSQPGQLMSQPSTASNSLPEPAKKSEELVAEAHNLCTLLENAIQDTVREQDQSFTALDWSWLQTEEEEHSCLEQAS

[9] = target: T4, Inhibitor of nuclear factor kappa-B kinase subunit beta (Homo sapiens); conditions: at 10 µM
[10] = target: Insulin receptor (Homo sapiens) (UniProt P06213); conditions: at 1 µM
Insulin receptor (Homo sapiens), sequence (P06213 28-758 limits assumed): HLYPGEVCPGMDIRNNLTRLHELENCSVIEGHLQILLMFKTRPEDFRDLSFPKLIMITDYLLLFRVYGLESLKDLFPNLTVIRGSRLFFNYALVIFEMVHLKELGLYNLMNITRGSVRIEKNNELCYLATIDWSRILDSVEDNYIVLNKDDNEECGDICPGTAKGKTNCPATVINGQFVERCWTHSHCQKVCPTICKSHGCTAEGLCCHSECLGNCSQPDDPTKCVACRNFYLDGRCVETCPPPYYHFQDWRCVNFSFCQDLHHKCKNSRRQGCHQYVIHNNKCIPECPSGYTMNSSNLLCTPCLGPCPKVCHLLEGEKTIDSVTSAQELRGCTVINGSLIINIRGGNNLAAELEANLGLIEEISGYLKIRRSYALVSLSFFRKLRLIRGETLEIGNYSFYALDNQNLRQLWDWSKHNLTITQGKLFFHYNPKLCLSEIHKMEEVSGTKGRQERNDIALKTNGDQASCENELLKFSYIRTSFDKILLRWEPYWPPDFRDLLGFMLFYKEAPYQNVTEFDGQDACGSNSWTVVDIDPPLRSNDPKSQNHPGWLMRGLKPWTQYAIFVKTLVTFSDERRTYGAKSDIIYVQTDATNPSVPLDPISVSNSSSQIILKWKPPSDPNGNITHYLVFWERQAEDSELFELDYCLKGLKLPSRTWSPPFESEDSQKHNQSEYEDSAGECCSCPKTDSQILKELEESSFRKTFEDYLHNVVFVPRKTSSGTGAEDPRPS
Insulin receptor (Homo sapiens), sequence (P06213 763-1382 limits assumed): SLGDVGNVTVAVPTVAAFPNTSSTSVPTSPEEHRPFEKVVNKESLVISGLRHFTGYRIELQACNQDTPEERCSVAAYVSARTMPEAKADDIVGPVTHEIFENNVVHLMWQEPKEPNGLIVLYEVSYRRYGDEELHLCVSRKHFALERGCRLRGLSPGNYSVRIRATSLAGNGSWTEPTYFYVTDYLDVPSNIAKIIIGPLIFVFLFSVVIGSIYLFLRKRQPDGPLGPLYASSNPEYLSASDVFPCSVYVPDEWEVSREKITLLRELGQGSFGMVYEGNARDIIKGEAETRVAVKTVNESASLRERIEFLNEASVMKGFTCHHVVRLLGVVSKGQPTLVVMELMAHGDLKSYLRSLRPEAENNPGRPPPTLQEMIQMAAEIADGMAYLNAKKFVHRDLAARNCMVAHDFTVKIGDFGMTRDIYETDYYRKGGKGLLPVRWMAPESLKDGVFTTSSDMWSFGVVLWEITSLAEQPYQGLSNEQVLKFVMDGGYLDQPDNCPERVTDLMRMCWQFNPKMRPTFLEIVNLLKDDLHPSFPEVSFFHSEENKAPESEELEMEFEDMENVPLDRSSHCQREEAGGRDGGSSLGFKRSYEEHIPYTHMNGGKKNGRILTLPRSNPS

[11] = target: Insulin receptor (Homo sapiens) (UniProt P06213); conditions: at 10 µM
[12] = target: Insulin receptor (Homo sapiens) (UniProt P06213); conditions: at 1 µM; remark: listed apart in the source
[13] = target: Insulin receptor (Homo sapiens) (UniProt P06213); conditions: at 10 µM; remark: listed apart in the source
[14] = target: Interleukin-1 receptor-associated kinase 1 (Homo sapiens) (UniProt P51617); conditions: at 1 µM
Interleukin-1 receptor-associated kinase 1 (Homo sapiens), sequence (P51617 whole entry, looked up): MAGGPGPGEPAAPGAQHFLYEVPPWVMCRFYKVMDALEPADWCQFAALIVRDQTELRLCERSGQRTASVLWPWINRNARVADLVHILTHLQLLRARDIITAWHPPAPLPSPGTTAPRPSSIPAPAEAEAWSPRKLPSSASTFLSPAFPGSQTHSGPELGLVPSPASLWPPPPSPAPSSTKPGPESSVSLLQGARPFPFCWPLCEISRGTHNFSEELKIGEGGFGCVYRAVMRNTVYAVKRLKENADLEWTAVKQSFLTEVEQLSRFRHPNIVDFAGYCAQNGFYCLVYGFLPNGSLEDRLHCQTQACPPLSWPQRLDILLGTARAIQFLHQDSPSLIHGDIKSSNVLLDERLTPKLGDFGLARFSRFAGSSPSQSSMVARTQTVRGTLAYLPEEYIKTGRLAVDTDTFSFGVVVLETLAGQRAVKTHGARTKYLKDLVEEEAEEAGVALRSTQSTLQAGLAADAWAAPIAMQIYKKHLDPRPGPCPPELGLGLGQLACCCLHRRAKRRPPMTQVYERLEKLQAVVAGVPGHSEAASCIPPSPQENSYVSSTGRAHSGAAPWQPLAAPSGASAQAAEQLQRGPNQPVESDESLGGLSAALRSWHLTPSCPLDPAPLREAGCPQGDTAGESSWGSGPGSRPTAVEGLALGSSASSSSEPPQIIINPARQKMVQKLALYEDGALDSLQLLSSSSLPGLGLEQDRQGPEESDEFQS

[15] = target: Interleukin-1 receptor-associated kinase 1 (Homo sapiens) (UniProt P51617); conditions: at 10 µM
[16] = target: T5, Interleukin-1 receptor-associated kinase 4 (Homo sapiens) (UniProt Q9NWZ3); conditions: at 1 µM
T5 sequence (whole entry): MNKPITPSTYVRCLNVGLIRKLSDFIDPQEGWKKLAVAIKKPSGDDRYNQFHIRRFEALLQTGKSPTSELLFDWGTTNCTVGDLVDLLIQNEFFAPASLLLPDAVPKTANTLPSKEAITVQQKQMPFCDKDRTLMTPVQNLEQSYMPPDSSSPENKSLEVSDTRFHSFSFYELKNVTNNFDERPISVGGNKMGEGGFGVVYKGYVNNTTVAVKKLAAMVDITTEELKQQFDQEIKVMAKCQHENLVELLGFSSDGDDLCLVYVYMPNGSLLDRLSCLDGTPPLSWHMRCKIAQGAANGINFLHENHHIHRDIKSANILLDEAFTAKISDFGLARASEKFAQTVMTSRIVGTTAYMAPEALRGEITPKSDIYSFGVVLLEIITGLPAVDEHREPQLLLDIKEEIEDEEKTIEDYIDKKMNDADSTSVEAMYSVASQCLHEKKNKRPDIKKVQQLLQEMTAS

[17] = target: T5, Interleukin-1 receptor-associated kinase 4 (Homo sapiens); conditions: at 10 µM
[18] = target: Insulin receptor-related protein (Homo sapiens) (UniProt P14616); conditions: at 1 µM
Insulin receptor-related protein (Homo sapiens), sequence (P14616 27-742 limits assumed): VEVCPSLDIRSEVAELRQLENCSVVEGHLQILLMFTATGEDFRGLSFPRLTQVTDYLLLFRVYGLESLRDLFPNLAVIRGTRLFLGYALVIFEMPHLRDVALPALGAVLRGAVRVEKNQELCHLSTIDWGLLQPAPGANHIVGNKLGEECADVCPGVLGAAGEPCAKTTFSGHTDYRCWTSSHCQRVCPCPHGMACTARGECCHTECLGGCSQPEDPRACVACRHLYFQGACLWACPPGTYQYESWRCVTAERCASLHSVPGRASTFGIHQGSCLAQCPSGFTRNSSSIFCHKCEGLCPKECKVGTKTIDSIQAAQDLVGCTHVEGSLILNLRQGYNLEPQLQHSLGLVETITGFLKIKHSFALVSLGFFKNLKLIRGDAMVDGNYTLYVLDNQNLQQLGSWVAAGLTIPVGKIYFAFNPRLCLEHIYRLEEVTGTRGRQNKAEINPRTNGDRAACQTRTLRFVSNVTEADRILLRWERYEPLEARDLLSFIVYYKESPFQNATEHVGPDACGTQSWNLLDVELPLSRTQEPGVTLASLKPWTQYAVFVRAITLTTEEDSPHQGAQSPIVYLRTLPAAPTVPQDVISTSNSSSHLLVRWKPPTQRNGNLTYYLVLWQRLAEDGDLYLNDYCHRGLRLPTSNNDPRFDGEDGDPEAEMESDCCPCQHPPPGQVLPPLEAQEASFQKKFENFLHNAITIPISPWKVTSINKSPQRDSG
Insulin receptor-related protein (Homo sapiens), sequence (P14616 747-1297 limits assumed): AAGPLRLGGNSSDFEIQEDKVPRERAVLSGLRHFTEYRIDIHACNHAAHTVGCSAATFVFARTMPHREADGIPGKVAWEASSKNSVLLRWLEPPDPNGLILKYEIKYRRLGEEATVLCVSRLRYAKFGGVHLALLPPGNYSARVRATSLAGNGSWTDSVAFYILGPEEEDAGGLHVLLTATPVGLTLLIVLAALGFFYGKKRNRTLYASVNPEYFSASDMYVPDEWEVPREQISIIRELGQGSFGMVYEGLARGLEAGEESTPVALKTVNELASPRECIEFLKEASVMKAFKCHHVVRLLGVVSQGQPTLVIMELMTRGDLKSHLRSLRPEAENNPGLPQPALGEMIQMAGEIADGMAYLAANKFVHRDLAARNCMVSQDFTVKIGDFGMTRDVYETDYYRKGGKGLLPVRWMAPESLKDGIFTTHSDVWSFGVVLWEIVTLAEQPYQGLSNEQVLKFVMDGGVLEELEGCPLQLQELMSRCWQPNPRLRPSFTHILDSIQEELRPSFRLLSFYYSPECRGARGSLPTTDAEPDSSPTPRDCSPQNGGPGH

[19] = target: Insulin receptor-related protein (Homo sapiens) (UniProt P14616); conditions: at 10 µM
[20] = target: T6, Tyrosine-protein kinase ITK/TSK (Homo sapiens) (UniProt Q08881); conditions: at 1 µM
T6 sequence (whole entry): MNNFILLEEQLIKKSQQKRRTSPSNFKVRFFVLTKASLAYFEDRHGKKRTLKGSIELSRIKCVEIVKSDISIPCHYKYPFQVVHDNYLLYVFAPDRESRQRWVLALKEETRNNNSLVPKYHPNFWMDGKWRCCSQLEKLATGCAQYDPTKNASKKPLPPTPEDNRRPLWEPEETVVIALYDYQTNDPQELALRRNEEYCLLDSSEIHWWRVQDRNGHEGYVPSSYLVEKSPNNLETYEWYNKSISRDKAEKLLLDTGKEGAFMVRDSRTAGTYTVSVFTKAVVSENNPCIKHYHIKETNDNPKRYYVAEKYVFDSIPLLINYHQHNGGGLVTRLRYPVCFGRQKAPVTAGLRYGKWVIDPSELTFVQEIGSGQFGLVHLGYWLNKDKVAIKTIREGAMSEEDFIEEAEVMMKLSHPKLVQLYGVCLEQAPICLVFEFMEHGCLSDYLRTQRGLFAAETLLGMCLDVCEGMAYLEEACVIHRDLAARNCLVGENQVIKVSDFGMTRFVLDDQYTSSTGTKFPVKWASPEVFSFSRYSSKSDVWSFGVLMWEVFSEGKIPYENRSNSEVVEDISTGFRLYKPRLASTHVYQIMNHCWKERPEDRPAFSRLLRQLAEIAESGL

Row | Structure (SMILES) | residual activity [1] [%] | residual activity [2] [%] | residual activity [3] [%] | residual activity [4] [%] | residual activity [5] [%] | residual activity [6] [%] | residual activity [7] [%] | residual activity [8] [%] | residual activity [9] [%] | residual activity [10] [%] | residual activity [11] [%] | residual activity [12] [%] | residual activity [13] [%] | residual activity [14] [%] | residual activity [15] [%] | residual activity [16] [%] | residual activity [17] [%] | residual activity [18] [%] | residual activity [19] [%] | residual activity [20] [%]
1 | COc1cc2ncnc(Nc3ccc(Oc4ccccc4)cc3)c2cc1OC | 57 | 99 | 98 | 110 | 89 | 117 | 101 | 103 | 122 | 110 | 98 | 93 | 91 | 87 | 79 | 98 | 79 | 82 | 81 | 86
2 | NC(=O)c1ccc2[nH]c(-c3ccc(Oc4ccc(Cl)cc4)cc3)nc2c1 | 60 | 84 | 85 | 89 | 85 | 123 | 137 | 108 | 106 | 102 | 108 | 100 | 94 | 95 | 82 | 80 | 79 | 107 | 101 | 102
3 | Cc1ccc(NC2=CC(=O)c3sc(C)nc3C2=O)cc1 | 74 | 90 | 83 | 95 | 92 | 107 | 103 | 106 | 98 | 95 | 90 | 102 | 96 | 105 | 110 | 85 | 86 | 118 | 108 | 105
4 | C[C@@H](N)[C@H]1CC[C@H](C(=O)Nc2ccncc2)CC1 | 99 | 113 | 105 | 115 | 105 | 136 | 64 | 87 | 77 | 100 | 109 | 104 | 97 | 100 | 98 | 101 | 95 | 103 | 101 | 106
5 | Oc1ccc(Nc2nc(-c3ccc(Cl)cc3)cs2)cc1 | 80 | 123 | 100 | 103 | 108 | 102 | 134 | 115 | 110 | 112 | 133 | 108 | 103 | 100 | 111 | 108 | 97 | 115 | 85 | 104
6 | CCN(CC)CCCCN1c2ccccc2Oc2ccc(Cl)cc21 | 82 | 84 | 105 | 107 | 104 | 97 | 102 | 112 | 105 | 114 | 112 | 102 | 104 | 111 | 105 | 118 | 107 | 121 | 102 | 108
